# Measured values from PubChem BioAssay (NCI).
# This is part of a sample that, as a whole, favours compounds with a hit. Of some 79,000 tested, about 15% had one in any assay. A number with no mark means an inactive call. Active and inactive are the calls of the source. Rule as the data show it: active = growth inhibition above about 70%; inactive = the rest.
# Legend:
# [1] = NCI Yeast Anticancer Drug Screen. Data for the rad50 strain (AID 155);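 also: 0% = growth of vehicle-only cultures of the same strain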; conditions: S. cerevisiae rad50 strain growth inhibition, hits give high values
# In short: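 A DNA repair-deficient yeast mutant serves as the test organism; compound-induced growth inhibition is calculated against vehicle-treated cells.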
# [2] = NCI Yeast Anticancer Drug Screen. Data for the mec2-1 strain (AID 157); conditions: S. cerevisiae mec2-1 strain, hits give high values
# In short: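 Using mec2-1 yeast: add compound, measure growth, express inhibition versus vehicle-treated cultures.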
# [3] = NCI Yeast Anticancer Drug Screen. Data for the sgs1 mgt1 strain (AID 161);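 also: 0% = growth of cultures given vehicle only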; conditions: S. cerevisiae sgs1 mgt1 strain, hits give high values
# In short: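 Compounds are added to genetically altered yeast, and growth is compared with cultures given vehicle alone to give percent inhibition.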
# [4] = NCI Yeast Anticancer Drug Screen. Data for the cln2 rad14 strain (AID 165);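 also: 0% = growth equal to vehicle treated cultures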; conditions: S. cerevisiae cln2 rad14 strain, hits give high values
# In short: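 Yeast strain cln2 rad14, bearing defects in cell cycle control and DNA repair, serves as the test system; values reflect growth inhibition compared with vehicle.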
# [5] = NCI Yeast Anticancer Drug Screen. Data for the bub3 strain (AID 167); conditions: S. cerevisiae bub3 mutant strain, hits give high values
# In short: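 Inhibition values come from growth of compound-treated mutant yeast normalised to vehicle-treated controls.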
# [6] = NCI Yeast Anticancer Drug Screen. Data for the mlh1 rad18 strain (AID 175); conditions: S. cerevisiae mlh1 rad18 strain growth inhibition, hits give high values
# In short: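 Steps: expose repair-defective yeast to compound; measure growth; express inhibition against vehicle-treated controls.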
# [7] = at 5.0 µM (retest, dose inferred, filed as 0.5)
# [8] = at 50.0 µM (retest, dose inferred, filed as 5.0)
SMILES,"growth inhibition [1, 7]","growth inhibition [1, 8]",growth inhibition ([1]; at 50.0 µM),"growth inhibition [2, 7]","growth inhibition [2, 8]",growth inhibition ([2]; at 50.0 µM),"growth inhibition [3, 7]","growth inhibition [3, 8]",growth inhibition ([3]; at 50.0 µM),"growth inhibition [4, 7]","growth inhibition [4, 8]",growth inhibition ([4]; at 50.0 µM),"growth inhibition [5, 7]","growth inhibition [5, 8]",growth inhibition ([5]; at 50.0 µM),"growth inhibition [6, 7]","growth inhibition [6, 8]",growth inhibition ([6]; at 50.0 µM)
CN(C)C(=S)/N=c1\ss/c(=N\C(=S)N(C)C)n1-c1ccc(Cl)cc1,9%,9%,94.2% (active),14%,-7%,92.1% (active),7%,13%,95.7% (active),5%,-10%,72.3% (active),3%,-2%,90% (active),8%,29%,96.2% (active)
O=[N+]([O-])c1ccc2c(c1)N([O-])C1(CCCCC1)[N+]2=O,25%,99% (active),89% (active),24%,99% (active),92.9% (active),23%,97% (active),91.2% (active),22%,98% (active),88% (active),10%,98% (active),91.1% (active),37%,99% (active),88.4% (active)
CC1/C(=N\O)CC(c2ccccc2)N(C)C1c1ccccc1 (configuration not stated),96% (active),96% (active),98.2% (active),96% (active),98% (active),98.2% (active),96% (active),97% (active),97.7% (active),58%,78% (active),83.5% (active),94% (active),96% (active),98% (active),95% (active),97% (active),97.7% (active)
C#CC(C)(C)OC(C)=O,-2%,26%,69.9%,0%,0%,19.2%,-1%,5%,69.5%,2%,0%,5.75%,1%,4%,35.6%,-1%,4%,76.6% (active)
COc1c(C(=O)/C(=N/Nc2ccccc2)C(C)=O)c(O)c(OC)c2occc12,-2%,94% (active),45.7%,-18%,87% (active),52.5%,-39%,82% (active),73.2% (active),-19%,91% (active),33%,-32%,92% (active),47.8%,2%,90% (active),68.8%
O=C(C#CC(=O)[O][Sn]([c]1ccccc1)([c]1ccccc1)[c]1ccccc1)[O][Sn]([c]1ccccc1)([c]1ccccc1)[c]1ccccc1,99% (active),99% (active),99.1% (active),100% (active),99% (active),99.5% (active),100% (active),99% (active),99.5% (active),99% (active),99% (active),98.4% (active),99% (active),99% (active),99% (active),99% (active),99% (active),99.2% (active)
CCOC(=O)c1c(C)n(C)c2c1nnc1ccccc12,16%,85% (active),64.7%,15%,79% (active),51.1%,19%,82% (active),59%,12%,69%,55.2%,1%,73% (active),46%,7%,83% (active),57.1%
Cc1cc(C2CCCCC2)n(O)c(=O)c1,98% (active),99% (active),98.8% (active),98% (active),99% (active),99.2% (active),98% (active),99% (active),99.5% (active),96% (active),98% (active),99.3% (active),96% (active),99% (active),98.7% (active),98% (active),99% (active),99.3% (active)
NS(=O)(=O)c1ccc(NC(=O)Cc2nc3ccccc3s2)cc1,36%,99% (active),91% (active),40%,99% (active),91% (active),54%,100% (active),93.2% (active),31%,94% (active),90.7% (active),49%,99% (active),92% (active),65%,99% (active),91.2% (active)
